A selection: hits, their analogues and other compounds. The true share with any hit is near 2.1%.
IDE cell activ: boosts human insulin-degrading enzyme activity in HEK cells. P14735. FAbeta-B cleavage, fluorescence polarization; 0% vehicle, 100% cell-free pure enzyme wells. activation, % at 5.96 µM. hit rate 0.073% among 340,000. AID 493087;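 active = activation above the mean of all tested compounds plus 3 SD, set per screening campaign, cut at about 17% in these data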
LANA-H2B inh: blocks KSHV LANA binding to histone H2A/H2B; cell-free LANA-H2A/H2B peptide, fluorescence polarization; Q9QR71; AID 2629; inhibition, % (test concentration not listed); hit rate 0.6% among 320,000; in the data active = inhibition mostly above about 10%, no sharp cut-off; inactive = mostly below about 6.7%
Target sequence (Q9QR71 whole entry, looked up): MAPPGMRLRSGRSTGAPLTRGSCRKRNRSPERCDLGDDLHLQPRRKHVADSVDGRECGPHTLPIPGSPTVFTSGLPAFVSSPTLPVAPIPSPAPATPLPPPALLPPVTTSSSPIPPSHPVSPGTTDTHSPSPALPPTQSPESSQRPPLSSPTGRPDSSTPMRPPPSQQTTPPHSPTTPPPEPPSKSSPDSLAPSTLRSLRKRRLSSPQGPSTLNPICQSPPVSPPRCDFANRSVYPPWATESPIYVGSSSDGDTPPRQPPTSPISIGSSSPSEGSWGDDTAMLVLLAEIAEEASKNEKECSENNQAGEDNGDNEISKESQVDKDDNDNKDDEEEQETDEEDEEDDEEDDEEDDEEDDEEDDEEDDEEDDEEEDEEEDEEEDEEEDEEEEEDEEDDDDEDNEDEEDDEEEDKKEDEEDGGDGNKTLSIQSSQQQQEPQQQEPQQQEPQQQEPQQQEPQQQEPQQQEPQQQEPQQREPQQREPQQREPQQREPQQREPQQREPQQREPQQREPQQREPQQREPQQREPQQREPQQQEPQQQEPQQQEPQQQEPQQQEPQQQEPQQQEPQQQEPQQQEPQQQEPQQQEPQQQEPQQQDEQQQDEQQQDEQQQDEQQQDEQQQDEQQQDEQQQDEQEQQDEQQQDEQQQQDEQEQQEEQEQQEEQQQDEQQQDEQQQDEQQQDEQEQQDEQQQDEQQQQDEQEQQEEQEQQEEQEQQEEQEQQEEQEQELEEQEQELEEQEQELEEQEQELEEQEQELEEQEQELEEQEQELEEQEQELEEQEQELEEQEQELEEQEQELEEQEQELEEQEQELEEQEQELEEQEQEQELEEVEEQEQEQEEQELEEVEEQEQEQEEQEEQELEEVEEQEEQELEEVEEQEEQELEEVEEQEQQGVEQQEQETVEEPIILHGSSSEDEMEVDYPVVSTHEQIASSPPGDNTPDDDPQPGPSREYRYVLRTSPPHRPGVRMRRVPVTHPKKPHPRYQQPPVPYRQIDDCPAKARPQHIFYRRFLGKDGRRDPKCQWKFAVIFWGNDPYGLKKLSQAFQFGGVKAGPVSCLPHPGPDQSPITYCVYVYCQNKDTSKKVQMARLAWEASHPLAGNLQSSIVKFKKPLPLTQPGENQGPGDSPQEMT
IDE inh: inhibits human insulin-degrading enzyme in HEK cells. P14735. FAbetaB cleavage, fluorescence polarization. inhibition, % at 5.59 µM. hit rate 0.41% among 320,000;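 active = percent inhibition above the average of all tested compounds plus 3 SD, set per screening campaign, cut at about 16% in these data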;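 note: IDE supplied by intact live HEK cells; FP after avidin binding of uncleaved biotin substrate so inhibition keeps polarization high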
SUMO Mot1 rescue: blocks SUMOylation pathway, rescuing yeast Mot1-301 growth | S. cerevisiae Mot1-301 growth rescue, ATP luminescence, 38.5C; percent above DMSO median, 100 means doubled | growth rescue, % at 18.8 µM | hit rate 1% among 320,000 | AID 2716;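 active = every valid replicate shows activation above 250% relative to neutral control wells; inactive = the rest, any valid replicate at or below 250%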
HDAC3 inhib: inhibitors of human histone deacetylase 3. O15379. recombinant HDAC3, fluorogenic peptide/trypsin coupled, fluorescence. inhibition, % at 8.3 µM. hit rate 0.15% among 320,000. AID 2718; in the data active = inhibition above about 26%, passing the limit was not always enough
Mot1 SUMO dose: yeast SUMO pathway inhibition in dose response | growth activity, percent, % at 42 µM | shares compounds with SUMO Mot1 rescue | 2,300 tested, under 10 active | AID 493004 | S. cerevisiae Mot1-301 galactose growth, ATP luminescence, 24 h; -100 = growth of slx-deleted rescue strain;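 active = Signal drops as the depositor expects, and the fitted half-maximal dose is no more than ten times the top valid tested dose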;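 note: more negative values mean stronger growth rescue toward the control strain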
Hits are given with their value.

Screening Cc1cc(S(=O)(=O)N2CCCCC2CCNC(=O)C(=O)NCC2CCCO2)ccc1F (stereo not given) returned IDE cell activ inactive, LANA-H2B inh inactive, IDE inh inactive, SUMO Mot1 rescue 391, HDAC3 inhib inactive and Mot1 SUMO dose inactive.
Screening CC(C)n1cc(C(=O)c2ccccc2O)cc(C#N)c1=O returned IDE cell activ inactive, LANA-H2B inh inactive, IDE inh inactive, SUMO Mot1 rescue inactive and HDAC3 inhib inactive.
For O=C(COC(=O)Cc1ccsc1)NC1CCCCCC1 the results were IDE cell activ inactive, LANA-H2B inh inactive, IDE inh inactive, SUMO Mot1 rescue 609, HDAC3 inhib inactive and Mot1 SUMO dose inactive.
Screening O=C(O)CCCNc1cc(N2CCN(C(=O)c3ccco3)CC2)c2noc3c2c1C(=O)c1ccccc1-3 returned IDE cell activ inactive, LANA-H2B inh inactive, IDE inh inactive, SUMO Mot1 rescue inactive and HDAC3 inhib inactive.
`C=C(C)C(=O)OC1(C(F)(F)F)Oc2cc(C)ccc2NC1=O` (stereo not given) gave IDE cell activ inactive, LANA-H2B inh inactive, IDE inh inactive, SUMO Mot1 rescue 363, HDAC3 inhib 29 and Mot1 SUMO dose inactive.
Cc1csc(=O)n1CC(=O)OCC(=O)Nc1cc([N+](=O)[O-])ccc1Cl was read as IDE cell activ inactive, LANA-H2B inh inactive, IDE inh inactive, SUMO Mot1 rescue 485, HDAC3 inhib inactive and Mot1 SUMO dose inactive.
O=C(Nc1ccc(Cl)cc1Cl)c1cccc(N2C(=O)C=CC2=O)c1 was read as IDE cell activ inactive, LANA-H2B inh inactive, IDE inh inactive, SUMO Mot1 rescue 550, HDAC3 inhib inactive and Mot1 SUMO dose inactive.
For CN(C(=O)c1cccc(NC(=O)Cc2cccc(NC(=O)C3CCN(C(=O)c4ccccc4)CC3)c2)c1)C1CCCC1 the results were IDE cell activ inactive.
Cc1ccc(NS(=O)(=O)c2ccc(NC(=O)C3CCCO3)cc2)cc1 (stereo not given) was read as IDE cell activ inactive, LANA-H2B inh inactive, IDE inh inactive, SUMO Mot1 rescue 469, HDAC3 inhib inactive and Mot1 SUMO dose inactive.
For C=CC[C@@H](CC(=O)N[C@H](CO)Cc1ccccc1)C(=O)N[C@@H](COC(=O)[C@H](CC=C)CC(=O)OC(C)(C)C)Cc1ccccc1 the results were IDE cell activ inactive, LANA-H2B inh inactive, IDE inh inactive, SUMO Mot1 rescue inactive and HDAC3 inhib inactive.
`Cc1cc(C)c2[nH]c(C)c(CN3CCCCCC3)c(=O)c2c1` gave IDE cell activ inactive, LANA-H2B inh inactive, IDE inh inactive, SUMO Mot1 rescue inactive and HDAC3 inhib inactive.
For Cc1cc(C)c(NC(=O)CNC(=O)c2ccc3c(=O)n4c(nc3c2)CCC4)c(C)c1 the results were IDE cell activ inactive, LANA-H2B inh inactive, IDE inh inactive, SUMO Mot1 rescue inactive and HDAC3 inhib inactive.
For Cc1ccc(CNC(=O)C2CCC(=O)N(Cc3cccc(C(F)(F)F)c3)C2)o1 (stereo not given) the results were IDE cell activ inactive, LANA-H2B inh inactive, IDE inh inactive, SUMO Mot1 rescue inactive and HDAC3 inhib inactive.
Screening COc1ccc(CNc2ccc(Cl)cc2)cc1Cn1ccnc1 returned IDE cell activ inactive, LANA-H2B inh inactive, IDE inh inactive, SUMO Mot1 rescue inactive and HDAC3 inhib inactive.
COc1ccc(C(=O)CC(=O)C(=O)Nc2ccc(C)c(C)c2)cc1 was read as IDE cell activ inactive, LANA-H2B inh inactive, IDE inh inactive, SUMO Mot1 rescue 538, HDAC3 inhib inactive and Mot1 SUMO dose inactive.
Cc1cc(SCC(=O)c2ccc(Cl)cc2)nc(=O)[nH]1 was read as IDE cell activ inactive, LANA-H2B inh inactive, IDE inh inactive, SUMO Mot1 rescue inactive and HDAC3 inhib inactive.
`COc1ccc(S(=O)(=O)N(C)c2ccc(C(=O)NCc3ccccn3)cc2)cc1` gave IDE cell activ inactive, LANA-H2B inh inactive, IDE inh inactive, SUMO Mot1 rescue inactive and HDAC3 inhib inactive.
`COc1ccc(C2=C(N)c3ccccc3C2=O)cc1` gave IDE cell activ inactive, LANA-H2B inh inactive, IDE inh inactive, SUMO Mot1 rescue 457, HDAC3 inhib inactive and Mot1 SUMO dose inactive.
For CS(=O)(=O)N(CC(=O)Nc1ccccc1C(=O)NCCc1ccccc1)c1ccc2c(c1)OCCO2 the results were IDE cell activ inactive, LANA-H2B inh inactive, IDE inh inactive, SUMO Mot1 rescue inactive and HDAC3 inhib inactive.
Screening O=C1CC(c2ccc(O)cc2)Oc2cc(O)cc(O)c21 (stereo not given) returned IDE cell activ inactive, LANA-H2B inh inactive, IDE inh inactive, SUMO Mot1 rescue inactive and HDAC3 inhib inactive.
Screening O=C(CCc1ccccc1)NNC(=S)Nc1ccc(F)cc1 returned IDE cell activ inactive, LANA-H2B inh inactive, IDE inh inactive, SUMO Mot1 rescue 377, HDAC3 inhib inactive and Mot1 SUMO dose inactive.
Cn1cc(C(c2ccccc2OCC(=O)O)c2cn(C)c3ccccc23)c2ccccc21 was read as IDE cell activ inactive, LANA-H2B inh inactive, IDE inh inactive, SUMO Mot1 rescue inactive and HDAC3 inhib inactive.
Screening CCN1C(=O)c2cccc3c(S(=O)(=O)Nc4ccc(OC)cc4OC)ccc1c23 returned IDE cell activ inactive, LANA-H2B inh inactive, IDE inh inactive, SUMO Mot1 rescue 768, HDAC3 inhib inactive and Mot1 SUMO dose inactive.
Screening CCCCC(=O)Nc1cc(OC)c(NC(=O)C2CCCCC2)cc1OC returned IDE cell activ inactive, LANA-H2B inh inactive, IDE inh inactive, SUMO Mot1 rescue 711, HDAC3 inhib inactive and Mot1 SUMO dose inactive.
`CCN(Cc1ccccc1)Cc1ccc(OCc2ccccc2)c(OC)c1` gave IDE cell activ inactive, LANA-H2B inh inactive, IDE inh inactive, SUMO Mot1 rescue 365, HDAC3 inhib inactive and Mot1 SUMO dose inactive.
For CCc1ccccc1N1CSC2=C(C#N)C(c3cc(OC)c(OC)cc3OC)CC(=O)N2C1 (stereo not given) the results were IDE cell activ inactive, LANA-H2B inh inactive, IDE inh inactive, SUMO Mot1 rescue inactive and HDAC3 inhib inactive.
`CSc1ncc2ncn(C3OC(CO)C(O)C3O)c2n1` (stereo not given) gave IDE cell activ inactive, LANA-H2B inh inactive, IDE inh inactive, SUMO Mot1 rescue active, HDAC3 inhib inactive and Mot1 SUMO dose inactive.
`COc1ccc(/C=N/n2c(C)nc3c([nH]c4ccccc43)c2=O)cc1CN1CCCC(C)(C)C1` gave IDE cell activ inactive, LANA-H2B inh inactive, IDE inh inactive, SUMO Mot1 rescue inactive and HDAC3 inhib inactive.
For CC(C)c1ccc2c(c1)CCC1C(C)(CN)CCCC21C (stereo not given) the results were IDE cell activ inactive, LANA-H2B inh inactive, IDE inh inactive, SUMO Mot1 rescue 617, HDAC3 inhib inactive and Mot1 SUMO dose inactive.
